Consider five molecules from PubChem BioAssay.

The source made the active and inactive calls.

A short description of experiment [1]: E. coli DRC41 culture turbidity changes, primary screen, E. coli filamentation inducer project, strain DRC41, OD650, 48 h (AID 1152).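 Also: E. coli MC1000 strain DRC41 lacking acrAB efflux pump and sulA.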 The settings on record: E. coli DRC41 (acrAB sulA), higher = more signal, called active from +8 up or from −8 down.
Experiment [2] in a line: small-molecule binders of probe aLefty1, primary screen, biochemical, small-molecule microarray, 635/667 nm fluorescence (AID 1153).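 Also: score merges spot fluorescence with signal-to-noise ratio from the scanned slide images.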 Particulars: higher = more signal.
Experiment [3] in a line: PSAC antagonists in infected red cells, primary screen, cell-based, P. falciparum Indochina, OD700, 1 h (AID 1154). The settings on record: P. falciparum Indochina infected RBC osmotic lysis, higher = more signal, called active from +8 up or from −8 down.
The nature of experiment [4]: PSAC antagonists in infected red cells, primary screen, cell-based, P. falciparum Indochina, OD700, 2 h (AID 1155).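 Also: lysis reports solute entry through the parasite surface anion channel PSAC; channel blockers reduce lysis of infected cells.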 The settings on record: P. falciparum Indochina infected erythrocytes, osmotic lysis OD700; higher = more signal, called active from +8 up or from −8 down.
Experiment [5] can be described thus: osmotic lysis modulators in infected erythrocytes, primary screen, PSAC antagonist project, cell-based, P. falciparum Indochina, OD700, 3 h (AID 1156). Particulars: higher = more signal, called active from +8 up or from −8 down.
The nature of experiment [6]: PSAC antagonists in infected red cells, primary screen, cell-based, P. falciparum Indochina, OD700, 18 h (AID 1157). Particulars: P. falciparum Indochina infected erythrocytes, osmotic lysis OD700, 18 h; higher = more signal, called active from +8 up or from −8 down.
Experiment [7] in a line: modulators of S6 phosphorylation in cells, primary screen, cell-based, A549, cytoblot, luminescence, serum-stimulated (AID 1158).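 Also: serum-stimulated A549 lung adenocarcinoma cells; signal is phosphorylated S6 detected by cytoblot immunostaining with HRP secondary.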 The settings on record: A549 phospho-S6 cytoblot, 5 h, higher = more signal.
Experiment [8] concerns the target NADPH oxidase 2 (Homo sapiens) (UniProt P04839). The experiment is described as follows: NOX2-dependent H2O2 signal modulators, primary screen, NOX inhibitor project, cell-based, HEK293-NOX2, PMA-stimulated, Amplex Red fluorescence (AID 1159). Also: test concentration not given here. The settings on record: 45 min, higher = more signal, called active from +8 up or from −8 down.
The target of experiment [9] is NADPH oxidase 4 (Homo sapiens) (UniProt Q9NPH5). The experiment in a line: NOX4-dependent H2O2 signal modulators, primary screen, NOX inhibitor project, cell-based, HEK293-NOX4, tetracycline-induced, Amplex Red fluorescence (AID 1160). Particulars: 45 min, higher = more signal, called active from +8 up or from −8 down.
The target in experiment [10] is NADPH oxidase 5 (Homo sapiens) (UniProt Q96PH1). The experiment in a line: NOX5-dependent H2O2 signal modulators, primary screen, NOX inhibitor project, cell-based, HEK293-NOX5, Amplex Red fluorescence (AID 1161). The settings on record: HEK293-NOX5, ionomycin, 45 min, higher = more signal.
The nature of experiment [11]: A549 cell viability effects, profiling panel, calcein-AM fluorescence, 48 h, basal (AID 1162). Also: test concentration not given here. Particulars: higher = more signal.
Experiment [12] in a line: adipocyte viability effects, profiling panel, cell-based, 3T3-L1 adipocytes, calcein-AM fluorescence, 48 h, basal (AID 1163). Also: test concentration not given here. The settings on record: 3T3-L1 adipocytes viability, higher = more signal.
Experiment [13] is described as follows: HepG2 cell viability effects, profiling panel, calcein-AM fluorescence, 48 h, basal (AID 1164). Also: test concentration not given here. Particulars: higher = more signal.
A short description of experiment [14]: MM1S cell viability effects, profiling panel, calcein-AM fluorescence, 48 h, basal (AID 1165).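 Also: viability of MM1S multiple myeloma cells under basal unstimulated conditions; test concentration not given here.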 The settings on record: higher = more signal.
Experiment [15] in a line: basal RPMI8226 viability, no added stimulus, profiling panel, cell-based, calcein-AM fluorescence, 48 h, PK04 Diversity Set (AID 1166).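 Also: cells grown under basal conditions without added stimulus; test concentration not given here.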 Particulars: RPMI8226 myeloma viability, higher = more signal.
Experiment [16] can be described thus: basal HepG2 mitochondrial membrane potential changes, profiling panel, cell-based, JC-1 fluorescence, 24 h, 100 nL compound (AID 1167). Also: test concentration not given here. The settings on record: higher = more signal.
Experiment [17] is described as follows: basal 3T3-L1 adipocyte mitochondrial potential changes, profiling panel, cell-based, JC-1 fluorescence, 3T3-L1 adipocytes, 24 h, 100 nL compound (AID 1168). Also: test concentration not given here. Particulars: JC-1 mitochondrial fluorescence, higher = more signal, called active from +8 up or from −8 down.
Experiment [18] is described as follows: basal RPMI8226 mitochondrial membrane potential changes, profiling panel, cell-based, JC-1 fluorescence, 24 h, 100 nL compound (AID 1169). Also: test concentration not given here. Particulars: RPMI8226 myeloma, JC-1 mitochondrial potential fluorescence, higher = more signal.
Experiment [19] in a line: basal MM1S mitochondrial membrane potential changes, profiling panel, cell-based, JC-1 fluorescence, 24 h, 100 nL compound (AID 1170). Also: test concentration not given here. Particulars: higher = more signal.
Experiment [20] in a line: A549 lung cancer cell viability effects, profiling panel, resazurin fluorescence, 24 h, PK04 Diversity Set (AID 1171). Also: test concentration not given here. The settings on record: higher = more signal, called active from +8 up or from −8 down. A general note: Alamar Blue is a resazurin reagent that responds to reducing activity.

Chain of NADPH oxidase 2 (Homo sapiens) (P04839 whole entry, looked up): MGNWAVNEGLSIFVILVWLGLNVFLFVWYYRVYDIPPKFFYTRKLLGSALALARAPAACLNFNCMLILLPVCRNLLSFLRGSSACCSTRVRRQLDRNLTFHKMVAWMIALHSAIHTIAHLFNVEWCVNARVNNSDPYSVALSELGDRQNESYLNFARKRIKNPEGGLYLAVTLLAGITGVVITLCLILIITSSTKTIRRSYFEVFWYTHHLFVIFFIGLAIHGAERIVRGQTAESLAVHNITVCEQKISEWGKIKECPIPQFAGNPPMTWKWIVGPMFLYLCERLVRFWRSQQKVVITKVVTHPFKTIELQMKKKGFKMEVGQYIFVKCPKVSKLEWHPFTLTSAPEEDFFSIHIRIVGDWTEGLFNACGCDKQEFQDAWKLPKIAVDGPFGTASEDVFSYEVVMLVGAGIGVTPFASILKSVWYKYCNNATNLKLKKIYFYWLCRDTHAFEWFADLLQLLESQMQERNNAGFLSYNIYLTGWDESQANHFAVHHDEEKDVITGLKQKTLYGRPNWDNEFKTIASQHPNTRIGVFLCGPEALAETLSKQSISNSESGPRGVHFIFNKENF
Chain of NADPH oxidase 4 (Homo sapiens) (Q9NPH5 whole entry, looked up): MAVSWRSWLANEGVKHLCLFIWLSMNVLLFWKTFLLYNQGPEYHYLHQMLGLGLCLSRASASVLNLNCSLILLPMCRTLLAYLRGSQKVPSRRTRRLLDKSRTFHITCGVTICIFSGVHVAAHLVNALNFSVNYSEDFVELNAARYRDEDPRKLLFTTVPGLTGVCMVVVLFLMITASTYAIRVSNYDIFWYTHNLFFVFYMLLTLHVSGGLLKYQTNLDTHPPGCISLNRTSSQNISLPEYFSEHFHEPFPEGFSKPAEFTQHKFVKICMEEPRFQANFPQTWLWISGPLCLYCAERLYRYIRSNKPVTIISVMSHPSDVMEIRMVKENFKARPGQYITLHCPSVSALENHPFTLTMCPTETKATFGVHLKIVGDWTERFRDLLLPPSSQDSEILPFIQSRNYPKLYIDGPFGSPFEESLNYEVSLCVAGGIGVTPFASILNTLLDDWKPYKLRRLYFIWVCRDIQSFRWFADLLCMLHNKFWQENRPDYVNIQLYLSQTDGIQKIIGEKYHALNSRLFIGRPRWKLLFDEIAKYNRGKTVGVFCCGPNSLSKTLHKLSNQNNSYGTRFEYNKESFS
Chain of NADPH oxidase 5 (Homo sapiens) (Q96PH1 whole entry, looked up): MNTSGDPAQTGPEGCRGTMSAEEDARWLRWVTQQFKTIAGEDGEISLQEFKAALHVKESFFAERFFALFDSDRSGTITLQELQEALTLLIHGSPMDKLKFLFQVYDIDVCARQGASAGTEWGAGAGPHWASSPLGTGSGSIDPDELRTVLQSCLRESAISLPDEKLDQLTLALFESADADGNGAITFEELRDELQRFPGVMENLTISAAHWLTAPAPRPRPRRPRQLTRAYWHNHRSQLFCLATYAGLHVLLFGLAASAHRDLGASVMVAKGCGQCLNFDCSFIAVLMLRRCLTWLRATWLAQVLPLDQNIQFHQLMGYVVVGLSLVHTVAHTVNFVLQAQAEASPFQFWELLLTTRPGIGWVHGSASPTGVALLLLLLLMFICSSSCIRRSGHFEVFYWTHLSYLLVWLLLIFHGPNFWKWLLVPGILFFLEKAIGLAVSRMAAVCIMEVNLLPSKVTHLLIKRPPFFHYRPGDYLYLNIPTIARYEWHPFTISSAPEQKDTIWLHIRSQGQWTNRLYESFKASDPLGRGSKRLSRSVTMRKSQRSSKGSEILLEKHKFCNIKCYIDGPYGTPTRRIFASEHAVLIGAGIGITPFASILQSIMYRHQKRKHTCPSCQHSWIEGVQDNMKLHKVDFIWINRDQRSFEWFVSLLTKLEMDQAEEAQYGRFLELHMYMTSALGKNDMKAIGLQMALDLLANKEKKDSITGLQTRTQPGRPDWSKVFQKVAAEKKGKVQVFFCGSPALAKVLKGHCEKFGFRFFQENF

`COc1ccc(C(=O)Nc2cccc(CN3C(=O)[C@@]4(O[C@@H](CC(=O)N5Cc6ccccc6C[C@H]5CO)[C@H]([Si](C)(C)c5ccc(OC)cc5)[C@H]4C)c4ccccc43)c2)cc1`: the z-score in [1] is -0.333 (inactive); in experiment [3], 4.24 (inactive); in experiment [4], 1.49 (inactive); in experiment [5] it was 0.712 (inactive); in experiment [6], 0.768 (inactive); in experiment [7] it was 1.33. Moreover, the z-score in [8] is -1.03 (inactive); in experiment [9] it was 0.0938 (inactive); in [10], -0.713; in experiment [11], 0.0601; in [12], 0.778; in experiment [13], -0.446. Moreover, the z-score was -2.57 in experiment [14]; -3.06 in [15]; 0.851 in experiment [16]; 0.862 (inactive) in experiment [17]; -0.976 in [18]; -1.88 in experiment [19]. In addition, the z-score in [20] was -0.967 (inactive). This molecule showed a composite z-score in experiment [2] of 0.139.

Take `CCCC[C@@H]1C[C@H]1[C@@H](NC(=O)c1ccccc1)c1ccc(-c2ccccc2)cc1`: the z-score in [1] was -1.66 (inactive); in [3], 11.5 (active); in [4], 1.95 (inactive); in experiment [5], 1.57 (inactive); in experiment [6], 1.16 (inactive); in experiment [7], 0.319. Moreover, the z-score in [8] was -1.68 (inactive); in experiment [9], -2.79 (inactive); in experiment [10] it was 0.666; in [11], -1.54; in experiment [12], -1.15; in experiment [13], -3.24. The z-score was -2.55 in experiment [14]; -4.26 in [15]; -3.59 in experiment [16]; -0.49 (inactive) in [17]; -0.568 in experiment [18]; -2.19 in [19]. For the same molecule, the z-score in experiment [20] was -1.31 (inactive). In experiment [2], this molecule showed a composite z-score of 0.212.

`CC(=O)NCCCC[C@@H]1NC(=O)[C@@H]2C[C@H](C(=O)NCCCCCC[N+](C)(C)C)[C@H](c3cccc(OCCO)c3)N2C1=O`: the z-score in experiment [1] is 0.0924 (inactive); in [3], 2.99 (inactive); in experiment [4] it was 0.591 (inactive); in [5] it was -0.956 (inactive); in [6], 0.325 (inactive); in experiment [7], -0.507. In addition, the z-score was 1.09 (inactive) in experiment [8]; 0.91 (inactive) in experiment [9]; 0.593 in experiment [10]; -0.339 in [11]; -0.547 in experiment [12]; -0.231 in experiment [13]. For the same molecule, the z-score is -0.241 in experiment [14]; 0.397 in experiment [15]; -1.51 in [16]; -0.0349 (inactive) in experiment [17]; 0.226 in [18]; -0.12 in [19]. The z-score in experiment [20] was 0.481 (inactive). The molecule also displayed a composite z-score in experiment [2] of 0.156.

On to `[N-]=[N+]=NCc1ccccc1C[C@]1(C(=O)NCC(O)CO)COC(c2ccc(OCCCO)cc2)=N1` (stereo not given in full), for which the z-score is 0.896 (inactive) in [1]; 24.8 (active) in experiment [3]; 10.2 (active) in experiment [4]; 3.96 (inactive) in [5]; 0.91 (inactive) in [6]; -0.0894 in [7]. In addition, the z-score in experiment [8] is -2.99 (inactive); in [9], -0.28 (inactive); in [10] it was -2.11; in experiment [11], -0.226; in experiment [12] it was -0.314; in experiment [13], 0.0226. Moreover, the z-score was -1.02 in experiment [14]; -1.29 in experiment [15]; -0.727 in experiment [16]; -0.491 (inactive) in experiment [17]; -1.26 in experiment [18]; -0.714 in experiment [19]. Further, the z-score in experiment [20] is 2.56 (inactive). The same molecule showed a composite z-score in experiment [2] of 0.746.

For the molecule `O=C(NCC(F)(F)F)[C@@H]1c2ccccc2C(=O)N(Cc2ccccc2)[C@H]1c1ccc(CO)cc1`, the z-score in [1] is 0.467 (inactive); in experiment [3], 0.878 (inactive); in experiment [4] it was -0.453 (inactive); in [5] it was 0.239 (inactive); in experiment [6] it was -0.406 (inactive); in experiment [7], -0.325. Further, the z-score in experiment [8] is -0.489 (inactive); in experiment [9] it was 0.597 (inactive); in experiment [10] it was -0.601; in experiment [11] it was 1.73; in experiment [12], 0.402; in experiment [13] it was 1.34. For the same molecule, the z-score in experiment [14] was 0.356; in experiment [15] it was -0.407; in [16] it was 2.14; in experiment [17], 1.2 (inactive); in [18] it was 0.0511; in experiment [19], -0.657. For the same molecule, in [20], the z-score is 0.176 (inactive). For the same molecule, the composite z-score in experiment [2] is -0.147.
